This note sets out measurements from the supplement of paper PMC8007513.

The test system of this assay is Trichoderma virens ATCC 9645. Put plainly: growth yield (OD600) with compound + IPBC relative to untreated control; higher = less growth inhibition. Particulars: compound concentration: 100 uM, IPBC concentration: 200 ng/ml. The essentials: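 Trichoderma virens ATCC 9645 spores from 7-day potato dextrose agar plates were suspended in potato dextrose broth at 15,000 spores ml^−1. Aliquots of 100 μl with library compounds at 100 μM final, with or without a co-applied biocide at 200 ng ml^−1, were grown in 96-well plates at 30 °C. OD600 was read at 40 h and 72 h on a BioTek EL800. Growth is expressed relative to the control without either agent, as means of duplicate screens.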

Structures can show the parent of a compound that is named as a salt. ± gives the standard error. Screen size: about 1,300 compounds; about 130 (10%) showed an effect of 50% or more. The full list was thinned out, with strong results kept by preference.

As to `CCCCNc1c(C(=O)OCC)c(C)nc2c1cnn2CC` [Tracazolate hydrochloride] + CCCCNC(=O)OCC#CI [3-iodo-2-propynyl butylcarbamate (IPBC)], the growth yield is, setting by setting: (40 h) 21.9%; (72 h) 53.7 ± 0.21%.
In the same order, the values of `CCCCNc1ccc(C(=O)OCCN(C)C)cc1` + CCCCNC(=O)OCC#CI [3-iodo-2-propynyl butylcarbamate (IPBC)] are 81.5 ± 1.4% and 88.2 ± 0.32%.
Regarding `CCCCNc1ccc(C(=O)OCCOCCOCCOCCOCCOCCOCCOCCOCCOC)cc1` [Benzonatate] + CCCCNC(=O)OCC#CI [3-iodo-2-propynyl butylcarbamate (IPBC)], the growth yield was determined as 77.4 ± 1.1% (40 h) and 83.27 ± 0.42% (72 h).
For `CC(C)(S)C(N)C(=O)O` (racemic) [D,L-Penicillamine] + CCCCNC(=O)OCC#CI [3-iodo-2-propynyl butylcarbamate (IPBC)], in that order: 94.8 ± 8.4% and 94.2 ± 5.5%.
Turning to `COC1=CC(=O)C[C@@H](C)[C@]12Oc1c(Cl)c(OC)cc(OC)c1C2=O` [Griseofulvin] + CCCCNC(=O)OCC#CI [3-iodo-2-propynyl butylcarbamate (IPBC)], the growth yield is 48.8 ± 3.6% (40 h) and 85.2 ± 1.1% (72 h).
For `CCC(=O)O[C@@H](O[P@](=O)(CCCCc1ccccc1)CC(=O)N1C[C@H](C2CCCCC2)C[C@H]1C(=O)O)C(C)C` [Fosinopril] + CCCCNC(=O)OCC#CI [3-iodo-2-propynyl butylcarbamate (IPBC)], in that order: 86.9 ± 9.1% and 94.8 ± 7.3%.
In the same order, the values of `Cc1cc(C(C)(C)CC(C)(C)C)ccc1OCCOCC[N+](C)(C)Cc1ccccc1` [Methyl benzethonium chloride] + CCCCNC(=O)OCC#CI [3-iodo-2-propynyl butylcarbamate (IPBC)] are 2.86 ± 0.64% and 2.62 ± 0.1%.
For `CC(C)(C)CC(C)(C)c1ccc(OCCOCC[N+](C)(C)Cc2ccccc2)cc1` [Benzethonium chloride] + CCCCNC(=O)OCC#CI [3-iodo-2-propynyl butylcarbamate (IPBC)], in that order: 3.18 ± 0.32% and 2.52 ± 0.42%.
Turning to `C[N+](C)(CCOc1ccccc1)Cc1ccccc1.O=C([O-])c1cc2ccccc2cc1O` [Bephenium hydroxynaphthoate] + CCCCNC(=O)OCC#CI [3-iodo-2-propynyl butylcarbamate (IPBC)], the growth yield by setting is: (40 h) 63.5%; (72 h) 85.3 ± 2.4%.
For `CCC(=O)O[C@]1(C(=O)SCF)[C@H](C)C[C@H]2[C@@H]3C[C@H](F)C4=CC(=O)C=C[C@]4(C)[C@@]3(F)[C@@H](O)C[C@@]21C` [Fluticasone propionate] + CCCCNC(=O)OCC#CI [3-iodo-2-propynyl butylcarbamate (IPBC)], in that order: 101 ± 0.64% and 99.63 ± 0.42%.
In the same order, the values of `Cc1cc(CC(=O)O)n(C)c1C(=O)c1ccc(Cl)cc1` [Zomepirac sodium salt] + CCCCNC(=O)OCC#CI [3-iodo-2-propynyl butylcarbamate (IPBC)] are 89.59 ± 0.64% and 92.4 ± 2.2%.
In the case of `CNCC[C@@H](Oc1ccccc1C)c1ccccc1` [Tomoxetine hydrochloride] + CCCCNC(=O)OCC#CI [3-iodo-2-propynyl butylcarbamate (IPBC)], the growth yield reads like this: (40 h) 78.31 ± 0.48%; (72 h) 87.89 ± 0.84%.
In the same order, the values of `CN1CCN(C2=Nc3cc(Cl)ccc3Nc3ccccc32)CC1` [Clozapine] + CCCCNC(=O)OCC#CI [3-iodo-2-propynyl butylcarbamate (IPBC)] are 65.6 ± 2.7% and 93.8 ± 2.7%.
In the same order, the values of `CCCCCCCCNC(C)C(O)c1ccc(SC(C)C)cc1` (configuration not stated) [Suloctidil] + CCCCNC(=O)OCC#CI [3-iodo-2-propynyl butylcarbamate (IPBC)] are 5.08 ± 0.32% and 33.1 ± 2.5%.
For `CC(CCc1ccccc1)NC(C)C(O)c1ccc(O)cc1` (configuration not stated) [Nylidrin] + CCCCNC(=O)OCC#CI [3-iodo-2-propynyl butylcarbamate (IPBC)], in that order: 95.3 ± 2.9% and 96.59 ± 0.1%.
For the molecule `CC(NCCc1ccc(O)cc1)C(O)c1ccc(O)cc1` (configuration not stated) [Ritodrine hydrochloride] + CCCCNC(=O)OCC#CI [3-iodo-2-propynyl butylcarbamate (IPBC)], the growth yield (40 h) is 83.07 ± 0.16% and the growth yield (72 h) is 92.4 ± 0.32%.
`OCCN1C[C@H](O)[C@@H](O)[C@H](O)[C@H]1CO` [Miglitol] + CCCCNC(=O)OCC#CI [3-iodo-2-propynyl butylcarbamate (IPBC)]: the growth yield by setting is: (40 h) 90.1 ± 9.1%; (72 h) 93 ± 4.5%.
With `CCOC(=O)c1ccc(C#Cc2ccc3c(c2)C(C)(C)CCS3)nc1` [Tazarotene] + CCCCNC(=O)OCC#CI [3-iodo-2-propynyl butylcarbamate (IPBC)], the growth yield runs as follows: (40 h) 81.2 ± 2.7%; (72 h) 91.6 ± 1.4%.
In the same order, the values of `C#CCN[C@@H]1CCc2ccccc21` [Rasagiline] + CCCCNC(=O)OCC#CI [3-iodo-2-propynyl butylcarbamate (IPBC)] are 84.5 ± 1.3% and 85.6 ± 1.1%.
For `O=C(CCCN1CCC2(CC1)C(=O)NCN2c1ccccc1)c1ccc(F)cc1` [Spiperone] + CCCCNC(=O)OCC#CI [3-iodo-2-propynyl butylcarbamate (IPBC)], in that order: 77.8 ± 2.9% and 90.4 ± 0.21%.
As for `O=C(CCCN1CCC(O)(c2ccc(Br)cc2)CC1)c1ccc(F)cc1` [Bromperidol] + CCCCNC(=O)OCC#CI [3-iodo-2-propynyl butylcarbamate (IPBC)], the growth yield (40 h) amounted to 64.3 ± 2.1% and the growth yield (72 h) was found to be 87.3 ± 1.5%.
Consider `O=C(CCCN1CCC(O)(c2ccc(Cl)cc2)CC1)c1ccc(F)cc1` [Haloperidol] + CCCCNC(=O)OCC#CI [3-iodo-2-propynyl butylcarbamate (IPBC)], for which the growth yield is, setting by setting: (40 h) 10.2 ± 1.9%; (72 h) 60.4 ± 4.4%.
For the molecule `CSc1nc2cc(Cl)c(Oc3cccc(Cl)c3Cl)cc2[nH]1` [Triclabendazole] + CCCCNC(=O)OCC#CI [3-iodo-2-propynyl butylcarbamate (IPBC)], the growth yield stood at 66.7 ± 3.2% (40 h) and 120 ± 6.5% (72 h).
In the same order, the values of `O=C(O)c1cn(C2CC2)c2cc(N3CCNCC3)c(F)cc2c1=O` [Ciprofloxacin hydrochloride monohydrate] + CCCCNC(=O)OCC#CI [3-iodo-2-propynyl butylcarbamate (IPBC)] are 86.2 ± 8.7% and 91.5 ± 6.3%.
Take `CCOc1nc2cccc(C(=O)OCc3oc(=O)oc3C)c2n1Cc1ccc(-c2ccccc2-c2noc(=O)[nH]2)cc1` [Azilsartan kamedoxomil] + CCCCNC(=O)OCC#CI [3-iodo-2-propynyl butylcarbamate (IPBC)]: the growth yield is 110 ± 5.1% (40 h) and 105 ± 2.7% (72 h).
In the same order, the values of `CN[C@@H]1[C@@H](O[C@H]2O[C@H](CO)[C@@H](N)[C@H](O)[C@H]2O)OC2C[C@@H](N)[C@@H](O[C@H]3[C@H](O)[C@@H](O)[C@H](N)C[C@@H]3N)OC2[C@@H]1O` (some centres not stated) [Apramycin] + CCCCNC(=O)OCC#CI [3-iodo-2-propynyl butylcarbamate (IPBC)] are 96.6 ± 4.1% and 97.1 ± 1.5%.
In the same order, the values of `CCCN(CCC)S(=O)(=O)c1ccc(C(=O)O)cc1` [Probenecid] + CCCCNC(=O)OCC#CI [3-iodo-2-propynyl butylcarbamate (IPBC)] are 81.5 ± 4.9% and 86.1 ± 0.73%.
In the same order, the values of `NC(=O)N1c2ccccc2C=Cc2ccccc21` [Carbamazepine] + CCCCNC(=O)OCC#CI [3-iodo-2-propynyl butylcarbamate (IPBC)] are 92.8 ± 1.9% and 93.8 ± 1.1%.
As to `COc1cc2c(c(OC)c1OC)-c1ccc(OC)c(=O)cc1[C@@H](NC(C)=O)CC2` [Colchicine] + CCCCNC(=O)OCC#CI [3-iodo-2-propynyl butylcarbamate (IPBC)], the growth yield reads like this: (40 h) 88.5 ± 6.8%; (72 h) 92.9 ± 1.7%.
In the same order, the values of `NC[C@@H]1O[C@H](O[C@H]2[C@@H](O)[C@H](O[C@@H]3[C@@H](O)[C@H](N)C[C@H](N)[C@H]3O[C@H]3O[C@H](CO)[C@@H](O)[C@H](O)[C@H]3N)O[C@@H]2CO)[C@H](N)[C@@H](O)[C@@H]1O` [Paromomycin sulfate] + CCCCNC(=O)OCC#CI [3-iodo-2-propynyl butylcarbamate (IPBC)] are 84 ± 7.2% and 86.5 ± 2.2%.
In the same order, the values of `COC1=C(OC)C(=O)C(CCCCCCCCCCO)=C(C)C1=O` [Idebenone] + CCCCNC(=O)OCC#CI [3-iodo-2-propynyl butylcarbamate (IPBC)] are 49.1 ± 8.1% and 73.9 ± 4.5%.
As for `CCn1cc(C(=O)O)c(=O)c2cc(F)c(N3CCNC(C)C3)c(F)c21` (configuration not stated) [Lomefloxacin hydrochloride] + CCCCNC(=O)OCC#CI [3-iodo-2-propynyl butylcarbamate (IPBC)], the growth yield is, setting by setting: (40 h) 87.4 ± 8.3%; (72 h) 96.3 ± 6.5%.
In the same order, the values of `CCCN(CCC)CCc1cccc2c1CC(=O)N2` [Ropinirole hydrochloride] + CCCCNC(=O)OCC#CI [3-iodo-2-propynyl butylcarbamate (IPBC)] are 84.8 ± 1.3% and 90.61 ± 0.42%.
In the same order, the values of `O=C(O)c1ccccc1Nc1cccc(C(F)(F)F)c1` [Flufenamic acid] + CCCCNC(=O)OCC#CI [3-iodo-2-propynyl butylcarbamate (IPBC)] are 29.1 ± 2.1% and 59.05 ± 0.32%.
In the same order, the values of `O=C(O)c1cccnc1Nc1cccc(C(F)(F)F)c1` [Niflumic acid] + CCCCNC(=O)OCC#CI [3-iodo-2-propynyl butylcarbamate (IPBC)] are 63.9 ± 2.9% and 85.2 ± 3.1%.
For the molecule `O=C(OCCOCCO)c1ccccc1Nc1cccc(C(F)(F)F)c1` [Etofenamate] + CCCCNC(=O)OCC#CI [3-iodo-2-propynyl butylcarbamate (IPBC)], the growth yield was determined as 59.2 ± 1.4% (40 h) and 94.4 ± 2.1% (72 h).
For `CCCc1nc(C(C)(C)O)c(C(=O)O)n1Cc1ccc(-c2ccccc2-c2nnn[nH]2)cc1` [Olmesartan] + CCCCNC(=O)OCC#CI [3-iodo-2-propynyl butylcarbamate (IPBC)], in that order: 107 ± 1.3% and 104 ± 1.4%.
For `OC(c1cc(C(F)(F)F)nc2c(C(F)(F)F)cccc12)C1CCCCN1` (configuration not stated) [Mefloquine hydrochloride] + CCCCNC(=O)OCC#CI [3-iodo-2-propynyl butylcarbamate (IPBC)], in that order: 74.8 ± 4% and 103 ± 3.4%.
Take `O=C(O)Cc1ccc(-c2ccccc2)cc1` [Felbinac] + CCCCNC(=O)OCC#CI [3-iodo-2-propynyl butylcarbamate (IPBC)]: the growth yield by setting is: (40 h) 56.2 ± 4.1%; (72 h) 91.9 ± 4.6%.
For `O=C(O)CCc1nc(-c2ccccc2)c(-c2ccccc2)o1` [Oxaprozin] + CCCCNC(=O)OCC#CI [3-iodo-2-propynyl butylcarbamate (IPBC)], in that order: 72.7 ± 4.5% and 85.47 ± 0.73%.
In the same order, the values of `O=C(O)Cc1sc(-c2ccccc2)nc1-c1ccc(Cl)cc1` [Fentiazac] + CCCCNC(=O)OCC#CI [3-iodo-2-propynyl butylcarbamate (IPBC)] are 25.4% and 77.1 ± 16%.
